Bcl-xL primary = blocks human Bcl-xL binding to Bim BH3 peptide. inhibition, % at 10.9 µM. GST-Bcl-xL / FITC-Bim BH3 peptide fluorescence polarization. 320,000 tested, 0.7% active. AID 2129. Q07817;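 active means inhibition above the mean of all tested compounds plus 3 SD, cutoff set per campaign, cut at about 30% in these data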;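 further: 0% = DMSO wells and 100% = unlabeled Bim-BH3 peptide competitor; inhibitors lower millipolarization by displacing the labeled peptide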
MCL1-BIM inh = inhibitors of human MCL1 binding to BIM-BH3 peptide; Q07820; GST-MCL1 / FITC-Bim-BH3 fluorescence polarization; inhibition, % at 10.9 µM; 320,000 tested, 0.68% active; AID 2057;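 active means inhibition above the mean inhibition of all tested compounds plus 3 SD, set per campaign, cut at about 40% in these data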;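 further: 0% = DMSO wells and 100% = unlabeled Bim-BH3 peptide control; higher means more loss of mP so more displacement of Bim peptide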
Mcl-1 Bim block = disrupts Bim peptide binding to human Mcl-1 | inhibition, % at 10 µM | AID 1009 | Bead-based flow cytometry, Bim peptide-Mcl-1 binding | 190,000 tested, 0.1% active | Q07820; in the data active means inhibition above about 40%;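 further: 0% = no compound tracer wells and 100% = peptide blocker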
Mcl1-Noxa inh = disrupts binding of human Mcl-1 to Noxa peptide; Q07820; TR-FRET Mcl-1/Noxa peptide binding, 2 h; inhibition, % at 21.7 µM; 220,000 tested, 1.5% active;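 active means compounds that cut the protein-peptide binding signal by more than 50% relative to plate controls in a single-dose test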;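 further: His-tagged Mcl-1 with rhodamine Noxa BH3 peptide and terbium anti-His antibody; 0% = Mcl-1 plus Noxa peptide wells and 100% = peptide-only wells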
GLD-1 TGE inh = GLD-1-TGE RNA interaction inhibition (C. elegans) | Q17339 | purified GLD-1 + fluorescein TGE RNA, fluorescence polarization | inhibition, % at 5.96 µM | 320,000 tested, 0.44% active | AID 2280;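 active means percent inhibition above a per-plate cutoff, the plate mean of test compounds plus 3 SD, cut at about 30% in these data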;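 further: 0% = DMSO wells with GLD-1 and probe and 100% = wells lacking GLD-1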
Target sequence (Q17339 whole entry, looked up): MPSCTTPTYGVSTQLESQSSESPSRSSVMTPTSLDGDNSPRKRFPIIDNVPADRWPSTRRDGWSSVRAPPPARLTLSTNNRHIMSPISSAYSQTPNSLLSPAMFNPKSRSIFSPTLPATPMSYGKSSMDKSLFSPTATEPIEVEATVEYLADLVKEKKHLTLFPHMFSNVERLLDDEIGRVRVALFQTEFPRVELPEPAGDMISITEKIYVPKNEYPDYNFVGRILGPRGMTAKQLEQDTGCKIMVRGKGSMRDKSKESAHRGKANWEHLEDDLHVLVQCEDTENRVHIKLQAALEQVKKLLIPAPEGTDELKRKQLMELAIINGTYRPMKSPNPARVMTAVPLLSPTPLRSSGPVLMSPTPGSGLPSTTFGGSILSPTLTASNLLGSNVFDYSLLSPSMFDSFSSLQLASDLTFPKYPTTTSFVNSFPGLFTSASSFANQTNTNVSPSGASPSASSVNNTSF
Mcl1 Bid PPI = Mcl-1/Bid interaction inhibition; 220,000 tested, 0.97% active; Q07820; inhibition, % at 21.7 µM; TR-FRET Mcl-1/Bid-Dy647 peptide binding, 1536-well;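 active means compounds that cut the binding signal by more than half at the single screening dose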;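 further: His-tagged Mcl-1 with europium anti-His antibody binding Bid BH3 peptide; 0% = Mcl-1 plus peptide wells and 100% = peptide-only wells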
The depositor's hits bear a star; · = no result shown; ! = not confirmed by another sample. Compounds with a hit are over-represented: about 2.3% of the library has one in this group of screens.

SMILES	Bcl-xL primary	MCL1-BIM inh	Mcl-1 Bim block	Mcl1-Noxa inh	GLD-1 TGE inh	Mcl1 Bid PPI
CCn1c(CNC(=O)c2cccc(C)c2)nnc1SCC(=O)N1CCOCC1	5	9	·	·	-4	·
O=C(Cn1nc(C(=O)O)c2ccccc2c1=O)Nc1cc(S(=O)(=O)N2CCCCC2)ccc1Cl	·	·	·	·	-1	·
CC(C(=O)N1CCc2ccccc21)N1CCN(Cc2ccc(Cl)cc2)CC1 (centres undefined)	9	6	·	·	0	·
O=C(CSc1ccsc1[N+](=O)[O-])Nc1cccc(F)c1	·	·	0	98*	·	-47
CS(=O)(=O)NN1C(=O)c2ccccc2NC1c1cccc(O)c1 (centres undefined)	2	0	5	4	7	-9
CCC(CC)C(=O)Nc1nnc(S(=O)(=O)N2CCCC2)s1	2	6	·	·	-4	·
CC(C)NS(=O)(=O)c1ccc(OCC(=O)Nc2ccc(F)cc2)cc1	4	4	58*	13	1	-11
COc1ccc(CCNC(=O)c2ccc3nc(-c4ccco4)c(-c4ccco4)nc3c2)cc1OC	21	31	8	99*	3	18
CC(C)NC(=O)C1CCCN(S(=O)(=O)c2ccc(-n3cnnn3)cc2)C1 (centres undefined)	2	5	-2	-12	8	98*
COc1ccc(C2C(C(=O)/C=C/c3ccco3)=C(O)C(=O)N2CCN2CCOCC2)cc1 (centres undefined)	23	21	4	19	9	-47
Nc1c2c(nc3ccc(Br)cc13)N(Cc1ccccc1)CC2	1	-9	0	84*	3	14
Cc1c(OCC(F)(F)F)ccnc1CS(=O)c1nc2ccccc2[nH]1 (centres undefined)	16	33	-10	70*!	5	5
COc1cc(C(=O)Nc2ccc3c(c2)C(=O)c2ccccc2C3=O)cc(OC)c1OC	5	-4	-2	85*	7	77*
O=C(N=Nc1c(O)[nH]c2ccccc12)c1cc(NS(=O)(=O)c2cccs2)cc(NS(=O)(=O)c2cccs2)c1	2	1	3	57*	-2	-33
CSc1ccc(/C=N/Nc2cccc(C(=O)O)c2)cc1	·	·	-1	99*	·	19
Cc1cc(C)c(C(=O)COC(=O)c2c(C)noc2C)cc1C	1	5	·	·	0	·
Cc1ccc(NC(=S)NC2CCSc3ccccc32)cc1C (centres undefined)	5	8	·	·	-1	·

Source: PubChem BioAssay (several laboratories)
